Experimental data from PubChem BioAssay.
Calls of active or inactive are those of the source.

Columns and labels:
[1] = E. coli DRC41 culture turbidity changes, primary screen, E. coli filamentation inducer project, strain DRC41, OD650, 48 h (AID 1152);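 further: E. coli MC1000 strain DRC41 lacking acrAB efflux pump and sulA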; conditions: E. coli DRC41 (acrAB sulA), higher = more signal, called active from +8 up or from −8 down
[2] = small-molecule binders of probe aLefty1, primary screen, biochemical, small-molecule microarray, 635/667 nm fluorescence (AID 1153); conditions: higher = more signal;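 further: score merges spot fluorescence with signal-to-noise ratio from the scanned slide images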
[3] = PSAC antagonists in infected red cells, primary screen, cell-based, P. falciparum Indochina, OD700, 1 h (AID 1154); conditions: P. falciparum Indochina infected RBC osmotic lysis, higher = more signal, called active from +8 up or from −8 down
[4] = PSAC antagonists in infected red cells, primary screen, cell-based, P. falciparum Indochina, OD700, 2 h (AID 1155);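 further: lysis reports solute entry through the parasite surface anion channel PSAC; channel blockers reduce lysis of infected cells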; conditions: P. falciparum Indochina infected erythrocytes, osmotic lysis OD700; higher = more signal, called active from +8 up or from −8 down
[5] = osmotic lysis modulators in infected erythrocytes, primary screen, PSAC antagonist project, cell-based, P. falciparum Indochina, OD700, 3 h (AID 1156); conditions: higher = more signal, called active from +8 up or from −8 down
[6] = PSAC antagonists in infected red cells, primary screen, cell-based, P. falciparum Indochina, OD700, 18 h (AID 1157); conditions: P. falciparum Indochina infected erythrocytes, osmotic lysis OD700, 18 h; higher = more signal, called active from +8 up or from −8 down
[7] = modulators of S6 phosphorylation in cells, primary screen, cell-based, A549, cytoblot, luminescence, serum-stimulated (AID 1158); conditions: A549 phospho-S6 cytoblot, 5 h, higher = more signal;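 further: serum-stimulated A549 lung adenocarcinoma cells; signal is phosphorylated S6 detected by cytoblot immunostaining with HRP secondary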
[8] = biological target: NADPH oxidase 2 (Homo sapiens) (UniProt P04839); assay: NOX2-dependent H2O2 signal modulators, primary screen, NOX inhibitor project, cell-based, HEK293-NOX2, PMA-stimulated, Amplex Red fluorescence (AID 1159); conditions: 45 min, higher = more signal, called active from +8 up or from −8 down; further: test concentration not given here
Sequence of NADPH oxidase 2 (Homo sapiens) (P04839 whole entry, looked up): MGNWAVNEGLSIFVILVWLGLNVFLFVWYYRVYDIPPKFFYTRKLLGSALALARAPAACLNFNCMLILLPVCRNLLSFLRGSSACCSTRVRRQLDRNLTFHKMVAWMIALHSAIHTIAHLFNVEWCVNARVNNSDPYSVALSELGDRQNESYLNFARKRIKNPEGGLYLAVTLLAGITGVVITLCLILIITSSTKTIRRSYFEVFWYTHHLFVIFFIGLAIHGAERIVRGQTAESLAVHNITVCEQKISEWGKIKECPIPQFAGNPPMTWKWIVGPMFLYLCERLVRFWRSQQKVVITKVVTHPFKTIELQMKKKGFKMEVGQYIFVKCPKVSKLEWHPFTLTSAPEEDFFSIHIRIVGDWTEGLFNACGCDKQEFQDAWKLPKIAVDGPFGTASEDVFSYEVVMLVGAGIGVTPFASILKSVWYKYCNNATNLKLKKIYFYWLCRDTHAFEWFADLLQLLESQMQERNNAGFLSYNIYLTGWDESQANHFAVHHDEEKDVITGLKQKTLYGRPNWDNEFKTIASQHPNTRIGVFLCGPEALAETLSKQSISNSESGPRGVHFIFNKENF

[9] = biological target: NADPH oxidase 4 (Homo sapiens) (UniProt Q9NPH5); assay: NOX4-dependent H2O2 signal modulators, primary screen, NOX inhibitor project, cell-based, HEK293-NOX4, tetracycline-induced, Amplex Red fluorescence (AID 1160); conditions: 45 min, higher = more signal, called active from +8 up or from −8 down
Sequence of NADPH oxidase 4 (Homo sapiens) (Q9NPH5 whole entry, looked up): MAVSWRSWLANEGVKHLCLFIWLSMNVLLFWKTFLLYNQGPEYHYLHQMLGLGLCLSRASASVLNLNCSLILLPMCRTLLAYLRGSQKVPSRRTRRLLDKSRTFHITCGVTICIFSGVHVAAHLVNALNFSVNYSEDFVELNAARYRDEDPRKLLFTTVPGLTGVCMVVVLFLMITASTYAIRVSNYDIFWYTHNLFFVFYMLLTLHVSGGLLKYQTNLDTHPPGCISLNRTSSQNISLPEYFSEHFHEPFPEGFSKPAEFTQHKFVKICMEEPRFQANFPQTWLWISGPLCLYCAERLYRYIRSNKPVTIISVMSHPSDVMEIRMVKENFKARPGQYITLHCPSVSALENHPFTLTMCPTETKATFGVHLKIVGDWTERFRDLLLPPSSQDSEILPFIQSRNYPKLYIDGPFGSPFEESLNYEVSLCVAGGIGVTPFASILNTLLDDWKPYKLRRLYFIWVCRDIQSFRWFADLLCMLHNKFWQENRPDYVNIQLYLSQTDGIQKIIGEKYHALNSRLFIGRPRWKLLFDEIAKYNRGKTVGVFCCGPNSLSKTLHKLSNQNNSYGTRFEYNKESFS

[10] = biological target: NADPH oxidase 5 (Homo sapiens) (UniProt Q96PH1); assay: NOX5-dependent H2O2 signal modulators, primary screen, NOX inhibitor project, cell-based, HEK293-NOX5, Amplex Red fluorescence (AID 1161); conditions: HEK293-NOX5, ionomycin, 45 min, higher = more signal
Sequence of NADPH oxidase 5 (Homo sapiens) (Q96PH1 whole entry, looked up): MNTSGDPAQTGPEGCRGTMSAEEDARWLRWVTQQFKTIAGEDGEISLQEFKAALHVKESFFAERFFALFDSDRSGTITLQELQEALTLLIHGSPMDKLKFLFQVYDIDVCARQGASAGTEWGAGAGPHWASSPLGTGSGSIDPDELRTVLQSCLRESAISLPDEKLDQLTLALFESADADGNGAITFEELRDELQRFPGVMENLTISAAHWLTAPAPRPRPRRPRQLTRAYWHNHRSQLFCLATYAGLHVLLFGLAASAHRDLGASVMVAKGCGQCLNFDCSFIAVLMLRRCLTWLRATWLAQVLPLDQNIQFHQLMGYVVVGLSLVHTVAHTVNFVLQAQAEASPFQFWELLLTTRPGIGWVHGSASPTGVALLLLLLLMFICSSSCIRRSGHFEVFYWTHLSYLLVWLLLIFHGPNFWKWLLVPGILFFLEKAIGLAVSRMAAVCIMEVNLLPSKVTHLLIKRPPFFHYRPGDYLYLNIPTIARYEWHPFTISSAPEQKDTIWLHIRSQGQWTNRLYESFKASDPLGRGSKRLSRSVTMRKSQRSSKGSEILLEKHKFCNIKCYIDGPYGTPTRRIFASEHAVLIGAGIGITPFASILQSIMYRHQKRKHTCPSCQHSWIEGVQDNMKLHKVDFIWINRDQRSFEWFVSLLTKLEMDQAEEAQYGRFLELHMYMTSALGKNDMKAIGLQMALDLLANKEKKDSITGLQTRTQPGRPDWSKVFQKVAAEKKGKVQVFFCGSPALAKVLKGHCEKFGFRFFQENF

[11] = A549 cell viability effects, profiling panel, calcein-AM fluorescence, 48 h, basal (AID 1162); conditions: higher = more signal; further: test concentration not given here
[12] = adipocyte viability effects, profiling panel, cell-based, 3T3-L1 adipocytes, calcein-AM fluorescence, 48 h, basal (AID 1163); conditions: 3T3-L1 adipocytes viability, higher = more signal; further: test concentration not given here
[13] = HepG2 cell viability effects, profiling panel, calcein-AM fluorescence, 48 h, basal (AID 1164); conditions: higher = more signal; further: test concentration not given here
[14] = MM1S cell viability effects, profiling panel, calcein-AM fluorescence, 48 h, basal (AID 1165); conditions: higher = more signal;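 further: viability of MM1S multiple myeloma cells under basal unstimulated conditions; test concentration not given here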
[15] = basal RPMI8226 viability, no added stimulus, profiling panel, cell-based, calcein-AM fluorescence, 48 h, PK04 Diversity Set (AID 1166); conditions: RPMI8226 myeloma viability, higher = more signal;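 further: cells grown under basal conditions without added stimulus; test concentration not given here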
[16] = basal HepG2 mitochondrial membrane potential changes, profiling panel, cell-based, JC-1 fluorescence, 24 h, 100 nL compound (AID 1167); conditions: higher = more signal; further: test concentration not given here
[17] = basal 3T3-L1 adipocyte mitochondrial potential changes, profiling panel, cell-based, JC-1 fluorescence, 3T3-L1 adipocytes, 24 h, 100 nL compound (AID 1168); conditions: JC-1 mitochondrial fluorescence, higher = more signal, called active from +8 up or from −8 down; further: test concentration not given here
[18] = basal RPMI8226 mitochondrial membrane potential changes, profiling panel, cell-based, JC-1 fluorescence, 24 h, 100 nL compound (AID 1169); conditions: RPMI8226 myeloma, JC-1 mitochondrial potential fluorescence, higher = more signal; further: test concentration not given here
[19] = basal MM1S mitochondrial membrane potential changes, profiling panel, cell-based, JC-1 fluorescence, 24 h, 100 nL compound (AID 1170); conditions: higher = more signal; further: test concentration not given here
[20] = A549 lung cancer cell viability effects, profiling panel, resazurin fluorescence, 24 h, PK04 Diversity Set (AID 1171); conditions: higher = more signal, called active from +8 up or from −8 down; further: test concentration not given here

SMILES	z-score [1]	composite z-score [2]	z-score [3]	z-score [4]	z-score [5]	z-score [6]	z-score [7]	z-score [8]	z-score [9]	z-score [10]	z-score [11]	z-score [12]	z-score [13]	z-score [14]	z-score [15]	z-score [16]	z-score [17]	z-score [18]	z-score [19]	z-score [20]
Cc1ccc(S[C@]2(C(=O)NCC(C)C)CC(=O)N(C(C)C)[C@@H]2c2ccc(CO)cc2I)cc1	0.746 (inactive)	0.245	4.28 (inactive)	0.965 (inactive)	0.504 (inactive)	0.279 (inactive)	0.363	2.02 (inactive)	-0.511 (inactive)	1.9	1.97	0.508	0.867	-2.41	-2.03	0.978	0.953 (inactive)	-0.94	-1.19	0.677 (inactive)
O=C1O[C@@H](c2ccccc2)[C@@H](c2ccccc2)N2[C@@H](c3ccc(OCCO)cc3)[C@]3(C(=O)Nc4ccc(C#CC5=CCCCC5)cc43)[C@@H](C(=O)Nc3nc4ccccc4s3)[C@H]12	-0.558 (inactive)	-0.0857	1.88 (inactive)	2.03 (inactive)	1.92 (inactive)	2.11 (inactive)	-0.579	1.01 (inactive)	-0.188 (inactive)	0.0226	0.583	0.0884	0.803	-1.69	-2.18	-3.08	-0.395 (inactive)	-1.12	-1.92	-1.27 (inactive)
COc1ccc([Si](C)(C)[C@@H]2[C@@H](CC(=O)N3Cc4ccccc4C[C@H]3CO)O[C@]3(C(=O)N(Cc4ccc(I)cc4)c4ccccc43)[C@H]2C)cc1	1.35 (inactive)	0.0063	4.93 (inactive)	1.98 (inactive)	2.47 (inactive)	1.21 (inactive)	0.192	1.19 (inactive)	1.15 (inactive)	0.652	-0.806	0.62	-0.435	-1.98	-0.588	0.81	0.124 (inactive)	-0.531	0.122	-0.663 (inactive)
CCOC(=O)C[C@H]1[C@H](OC(=O)c2ccc(-c3ccccc3)cc2)[C@@H](NC(=O)c2ccc(-c3ccccc3)cc2)c2cc(OCCCO)ccc2N1C(=O)c1ccccc1	-0.825 (inactive)	0.0437	0.744 (inactive)	0.745 (inactive)	-0.392 (inactive)	0.678 (inactive)	-0.0382	0.546 (inactive)	-1.29 (inactive)	-0.655	-0.555	-0.132	-0.134	0.125	-0.473	0.642	-0.45 (inactive)	0.812	0.0869	-0.769 (inactive)
O=C1N(Cc2ccccc2)Cc2ccccc2C[C@@]12COC(c1ccc(OCCCO)cc1)=N2	-0.595 (inactive)	0.179	20.3 (active)	4.93 (inactive)	3.72 (inactive)	1.48 (inactive)	-0.087	-5.75 (inactive)	-0.977 (inactive)	-1.8	-1.62	1.06	0.325	-3.63	-4.39	-0.641	0.172 (inactive)	-1.18	-1.91	-2.8 (inactive)
O=C1OCC=C[C@H]2OC34C=CCN(Cn5nnc6ccccc65)C(=O)[C@H]3N(CCO)C(=O)[C@@H]4[C@@H]12 (stereo not given in full)	-0.683 (inactive)	-0.101	0.813 (inactive)	0.531 (inactive)	0.268 (inactive)	0.55 (inactive)	-0.376	1.17 (inactive)	0.99 (inactive)	1.38	0.0757	-0.529	0.344	0.897	0.209	-1.15	0.765 (inactive)	-0.462	-0.187	-0.822 (inactive)
[N-]=[N+]=NCc1ccccc1C[C@@]1(C(N)=O)N=C(c2ccc(OCCCO)cc2)O[C@@H]1c1ccccc1N=[N+]=[N-]	-1.04 (inactive)	0.045	32.4 (active)	31.4 (active)	1.81 (inactive)	2.31 (inactive)	-0.441	0.0502 (inactive)	-0.393 (inactive)	-1.89	-0.908	-0.278	-0.705	-3	-3.1	-1.07	-0.71 (inactive)	-1.08	-0.62	-0.583 (inactive)
CCOC(=O)C=C1C[C@@H](c2cccc([N+](=O)[O-])c2)O[C@@H](c2cccc([N+](=O)[O-])c2)O1	-0.546 (inactive)	1.21	1.65 (inactive)	1.11 (inactive)	-0.481 (inactive)	0.66 (inactive)	-0.125	0.325 (inactive)	0.481 (inactive)	1.28	-0.865	-0.477	0.177	-0.71	-0.588	3.97	0.94 (inactive)	0.779	-0.351	1.44 (inactive)
C=CC[C@]12N=C(c3ccc(OCCCO)cc3)O[C@H]1c1ccccc1N(CCC)C2=O	-0.0423 (inactive)	1.26	32.8 (active)	33.1 (active)	2.98 (inactive)	4.84 (inactive)	0.204	-2.03 (inactive)	0.00147 (inactive)	-1.71	-1.36	0.538	-0.454	-2.03	-3.07	0.788	1.85 (inactive)	-1.07	-0.207	0.266 (inactive)
[N-]=[N+]=NCc1ccccc1[C@H]1OC(c2ccc(OCCCO)cc2)=N[C@@]1(Cc1ccccc1N=[N+]=[N-])C(=O)O	-1.17 (inactive)	0.479	22.2 (active)	3.83 (inactive)	0.0591 (inactive)	0.395 (inactive)	-0.314	0.831 (inactive)	0.982 (inactive)	1.51	-0.374	-1.69	0.312	-0.934	-0.984	-2.04	0.0914 (inactive)	-0.763	-0.596	0.216 (inactive)
CC(C)N1CC=CC23O[C@@H]4/C=C\CCCOC(=O)C4[C@H]2C(=O)N(C(C)CO)[C@@H]3C1=O (stereo not given in full)	2.12 (inactive)	-0.195	1.2 (inactive)	0.0831 (inactive)	1.07 (inactive)	0.429 (inactive)	0.979	0.667 (inactive)	0.142 (inactive)	0.883	0.0513	0.512	-0.145	0.967	0.629	0.412	-1.54 (inactive)	0.0317	-1.08	0.753 (inactive)
[N-]=[N+]=Nc1ccccc1C[C@]1(C(N)=O)COC(c2ccc(OCCCO)cc2)=N1	-0.142 (inactive)	0.146	24.7 (active)	9.16 (active)	1.56 (inactive)	0.0294 (inactive)	1.84	-2.14 (inactive)	-1.48 (inactive)	-2.48	-0.193	0.936	0.0027	-0.286	-0.334	0.253	-0.298 (inactive)	-0.964	-0.942	0.246 (inactive)
CCOC(=O)C1=CCC(c2ccncc2)N(S(=O)(=O)c2ccc(C)cc2)C1 (stereo not given)	0.149 (inactive)	0.13	4.24 (inactive)	1.29 (inactive)	0.488 (inactive)	0.953 (inactive)	-0.0707	0.168 (inactive)	0.432 (inactive)	0.0402	-1.72	-0.784	-1.37	-2.28	-1.31	-1.41	0.561 (inactive)	0.115	-1.61	-0.44 (inactive)
